Results as given in PubChem BioAssay (Tox21).
Several values for one entry are separate records, joined by “and”; a condition that tells them apart may be missing. Equal entries are not always repeated. Records with an inconclusive call do not appear. Activity calls are given as the source filed them. Calls follow the shape of the dose curve; as a rule, active = well fitted curve in the direction sought with a large enough effect in the repeat runs; inconclusive = weak or mixed curves; inactive = no such curve, though single readings can be large; an effect the other way counts as inactive or inconclusive.

Key:
[1] = qHTS RealTime-Glo MT Cell Viability Assay in HepG2 cells - 24 hour (AID 1224867); also: nearly all actives have a fitted effect of over 50% in size
How it was run: (§1)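 Cell number in HepG2 cultures estimated from NanoLuc luminescence generated by metabolic reduction of a prosubstrate by living cells. The homogeneous, nonlytic format allowed repeated reads at 0, 8, 16, 24, 32 and 40 h of compound exposure.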

[2] = qHTS RealTime-Glo MT Cell Viability Assay in HepG2 cells - 40 hour (AID 1224870); also: nearly all actives have a fitted effect of over 50% in size
How it was run: (§2)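 HepG2 cells mixed with RealTime-Glo MT reagents (NanoLuc plus cell-permeant prosubstrate) were seeded at 600 cells/well, incubated 5 h at 37 C/5% CO2, then pinned with compounds in DMSO; nonlytic luminescence tracked viability during 40 h treatment.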

[3] = A CellTox Green Cytotoxicity Assay to monitor cytotoxicity in HEK293 cells - 40 hour (AID 1224871); also: nearly all actives have a fitted effect of over 45% in size
How it was run: (§3)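 Cytotoxicity was tracked continuously in HEK293 cells by a DNA-binding dye excluded from viable cells. Compounds were transferred in DMSO 5 h after seeding; fluorescence was recorded at intervals up to 40 h.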

[4] = qHTS RealTime-Glo MT Cell Viability Assay in HEK293 cells - 16 hour (AID 1224872); also: top concentration of the series differs between compounds; nearly all actives have a fitted effect of over 50% in size
How it was run: (§4)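 Homogeneous bioluminescent viability format in HEK293 cells (600 cells/well). Following 5 h at 37 C/5% CO2, 23 nL compound was pintooled; the signal was measured repeatedly during 40 h incubation.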

[5] = qHTS RealTime-Glo MT Cell Viability Assay in HepG2 cells - 8 hour (AID 1224873); also: nearly all actives have a fitted effect of over 55% in size
How it was run: as §2

[6] = qHTS RealTime-Glo MT Cell Viability Assay in HEK293 cells - 40 hour (AID 1224874); details: RealTime-Glo luminescence; max response: hits give low values; also: nearly all actives have a fitted effect of over 50% in size
How it was run: (§5)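 Nonlytic bioluminescent viability monitoring. HEK293 at 600 cells/well with reagent; 5 h settle; compound transfer by pintool; plates held at 37 C and read at set time points.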

[7] = A CellTox Green Cytotoxicity Assay to monitor cytotoxicity in HEK293 cells - 24 hour (AID 1224875); also: series mostly up to about 77 µM; nearly all actives have a fitted effect of over 45% in size
How it was run: as §3

[8] = A CellTox Green Cytotoxicity Assay to monitor cytotoxicity in HepG2 cells - 16 hour (AID 1224876); also: nearly all actives have a fitted effect of over 45% in size
How it was run: (§6)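 Real-time, homogeneous cytotoxicity readout: dead-cell DNA staining by CellTox Green in HepG2 monolayers, fluorescence measured at timed intervals up to 40 h of continuous compound exposure.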

[9] = qHTS RealTime-Glo MT Cell Viability Assay in HepG2 cells - 32 hour (AID 1224877); also: nearly all actives have a fitted effect of over 55% in size
How it was run: as §1

[10] = A CellTox Green Cytotoxicity Assay to monitor cytotoxicity in HepG2 cells - 24 hour (AID 1224878); also: nearly all actives have a fitted effect of over 45% in size
How it was run: as §6

[11] = qHTS RealTime-Glo MT Cell Viability Assay in HEK293 cells - 0 hour (AID 1224880)
How it was run: as §5

[12] = A CellTox Green Cytotoxicity Assay to monitor cytotoxicity in HEK293 cells - 32 hour (AID 1224881); also: nearly all actives have a fitted effect of over 40% in size
How it was run: as §3

[13] = A CellTox Green Cytotoxicity Assay to monitor cytotoxicity in HepG2 cells - 0 hour (AID 1224882); also: nearly all actives have a fitted effect of over 35% in size
How it was run: as §6

[14] = A CellTox Green Cytotoxicity Assay to monitor cytotoxicity in HepG2 cells - 32 hour (AID 1224883); also: nearly all actives have a fitted effect of over 50% in size
How it was run: as §6

[15] = A CellTox Green Cytotoxicity Assay to monitor cytotoxicity in HEK293 cells - 8 hour (AID 1224884); also: nearly all actives have a fitted effect of over 35% in size
How it was run: as §3

[16] = A CellTox Green Cytotoxicity Assay to monitor cytotoxicity in HepG2 cells - 40 hour (AID 1224879); also: nearly all actives have a fitted effect of over 40% in size
How it was run: as §6

[17] = qHTS RealTime-Glo MT Cell Viability Assay in HEK293 cells - 32 hour (AID 1224868)
How it was run: as §4

[18] = A CellTox Green Cytotoxicity Assay to monitor cytotoxicity in HEK293 cells - 0 hour (AID 1224869); also: nearly all actives have a fitted effect of over 50% in size
How it was run: as §3
% is scaled to controls: 0 for no effect and ±100 for the full control effect.

CCCCCC(N)=O
inactive: outcome [1] | outcome [2] | Potency [3] | Potency [4] | outcome [5] | max response [6] 0.824% and 2.09% | Potency [7] | Potency [8] | outcome [9] | Potency [10] | Potency [11] | Potency [12] | outcome [13] | Potency [14] | outcome [15]

CCCCCCCCC/C=C/CC1CC(=O)OC1=O (centres undefined)
inactive: outcome [2] | Potency [3] | Potency [4] | outcome [5] | max response [6] -19.7% and -2.36% | Potency [7] | outcome [9] | Potency [10] | Potency [16] | Potency [11] | Potency [12] | outcome [13] | Potency [14] | outcome [15]

Cc1ccc(S(N)(=O)=O)cc1
inactive: Potency [17] | outcome [18] | outcome [2] | Potency [3] | Potency [4] | outcome [5] | max response [6] 1.64% | Potency [7] | Potency [8] | outcome [9] | Potency [10] | Potency [16] | Potency [11] | outcome [13] | Potency [14] | outcome [15]

CC(=O)c1ccccc1
inactive: outcome [18] | outcome [2] | Potency [3] | Potency [4] | outcome [5] | max response [6] 0.254% and 9.46% | Potency [7] | outcome [9] | Potency [10] | Potency [11] | Potency [12] | outcome [13] | Potency [14] | outcome [15]

CC1=CC(=O)NS(=O)(=O)O1
inactive: outcome [1] | outcome [2] | Potency [3] | Potency [4] | outcome [5] | max response [6] -28.6% and 3.78% | Potency [7] | Potency [8] | outcome [9] | Potency [10] | Potency [11] | Potency [12] | outcome [13] | Potency [14] | outcome [15]

NNc1nncc2ccccc12
inactive: activity change, negative = cytotoxic [17] 3.93% [at 15.8 µM] | outcome [18] | outcome [2] | Potency [3] | activity change, negative = cytotoxicity [4] -0.186% [at 15.8 µM] | outcome [5] | max response [6] 2.59% | Potency [7] | Potency [8] | outcome [9] | Potency [10] | Potency [16] | Potency [11] | Potency [12] | outcome [13] | Potency [14] | outcome [15]

CCCCCCCCCC
inactive: outcome [18] | outcome [2] | Potency [3] | Potency [4] | outcome [5] | max response [6] 1.13% and 22.3% | Potency [7] | Potency [8] | outcome [9] | Potency [10] | Potency [16] | Potency [11] | outcome [13] | Potency [14] | outcome [15]

c1ccc2scnc2c1
inactive: outcome [2] | Potency [3] | Potency [4] | outcome [5] | max response [6] 13.8% and 1.41% | Potency [7] | Potency [8] | outcome [9] | Potency [10] | Potency [16] | Potency [11] | Potency [12] | outcome [13] | Potency [14] | outcome [15]

COc1ccc2cc([C@H](C)C(=O)O)ccc2c1
inactive: outcome [1] | outcome [18] | outcome [2] | Potency [3] | Potency [4] | outcome [5] | max response [6] 5.06% and -0.971% | Potency [7] | outcome [9] | Potency [10] | Potency [11] | Potency [12] | outcome [13] | Potency [14] | outcome [15]

CCCCCCCCCCCCOCCO
inactive: outcome [1] | outcome [2] | Potency [3] | Potency [4] | outcome [5] | max response [6] -14.2% and -3.69% | Potency [7] | outcome [9] | Potency [10] | Potency [11] | outcome [13] | Potency [14] | outcome [15]

O=S(=O)(O)c1ccc2ccccc2c1
inactive: outcome [1] | outcome [2] | Potency [3] | Potency [4] | outcome [5] | max response [6] 19.4% and -5.62% | Potency [7] | Potency [8] | outcome [9] | Potency [10] | Potency [16] | Potency [11] | Potency [12] | outcome [13] | Potency [14] | outcome [15]

CC(=O)OCC(=O)[C@@]12N=C(C)O[C@@H]1C[C@H]1[C@@H]3CCC4=CC(=O)C=C[C@]4(C)[C@H]3[C@@H](O)C[C@@]12C
inactive: outcome [18] | outcome [2] | Potency [3] | Potency [4] | outcome [5] | max response [6] -2.48% and 0.51% | Potency [7] | Potency [8] | outcome [9] | Potency [10] | Potency [16] | Potency [11] | outcome [13] | Potency [14] | outcome [15]

CN(C)CCC(c1ccc(Cl)cc1)c1ccccn1 (centres undefined)
inactive: outcome [2] | Potency [3] | Potency [4] | outcome [5] | max response [6] -8.75% and -11.3% | Potency [7] | Potency [8] | outcome [9] | Potency [10] | Potency [11] | Potency [12] | outcome [13] | Potency [14] | outcome [15]

CC(C)(C)[C@@H](O)[C@@H](Cc1ccc(Cl)cc1)n1cncn1
inactive: outcome [1] | outcome [18] | outcome [2] | Potency [3] | Potency [4] | outcome [5] | Potency [7] | Potency [8] | outcome [9] | Potency [10] | Potency [11] | Potency [12] | outcome [13] | Potency [14] | outcome [15]

C[C@H]1C[C@H]2[C@@H]3CCC4=CC(=O)C=C[C@]4(C)[C@@]3(F)[C@@H](O)C[C@]2(C)[C@@]1(O)C(=O)CO
inactive: outcome [1] | outcome [2] | Potency [3] | Potency [4] | outcome [5] | max response [6] -12.6% and 0.279% | Potency [7] | Potency [8] | outcome [9] | Potency [10] | Potency [11] | Potency [12] | outcome [13] | Potency [14] | outcome [15]
